Experimental data as given in PubChem BioAssay AID624048 (National Center for Advancing Translational Sciences (NCATS), 2012).
Results filed as inconclusive are left out. Unmarked numbers belong to inactive results. Active and inactive are the calls of the source. The call rests on the fitted dose curve; in most records, active means well fitted inhibition curve with a large enough effect; inconclusive means small, poorly fitted or top-dose-only effect; inactive means no such curve, though single readings can be large or run the other way.

target: Dual specificity protein kinase CLK2 (Homo sapiens) (UniProt P49760); test: Reaction Biology data for inhibitors of CLK2: Probe SAR; settings: Reaction Biology CLK2 kinase assay, 10 uM ATP; series mostly up to 10 µM; activity change, negative = inhibition: at the top concentration
Sequence (P49760 whole entry, looked up, canonical isoform): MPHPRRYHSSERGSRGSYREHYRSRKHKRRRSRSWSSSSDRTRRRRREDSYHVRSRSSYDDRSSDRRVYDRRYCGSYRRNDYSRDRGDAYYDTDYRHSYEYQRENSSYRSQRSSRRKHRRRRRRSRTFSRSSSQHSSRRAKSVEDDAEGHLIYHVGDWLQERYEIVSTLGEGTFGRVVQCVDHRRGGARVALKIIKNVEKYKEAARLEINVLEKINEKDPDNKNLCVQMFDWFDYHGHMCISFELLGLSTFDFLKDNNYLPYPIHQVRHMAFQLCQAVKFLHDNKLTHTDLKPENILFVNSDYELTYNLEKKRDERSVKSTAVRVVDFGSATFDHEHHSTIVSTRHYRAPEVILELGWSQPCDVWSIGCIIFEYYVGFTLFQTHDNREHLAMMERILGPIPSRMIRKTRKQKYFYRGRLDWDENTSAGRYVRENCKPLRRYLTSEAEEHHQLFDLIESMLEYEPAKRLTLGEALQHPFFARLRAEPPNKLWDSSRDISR
Text: Alternative splicing of pre-mRNAs plays a major role in the regulation of eukaryotic gene expression. Alternative splicing is now thought to be one of the primary reasons for the complexity of higher organisms leading to an average of three protein isoforms per gene. Aberrant splicing can lead to a number of diseases and is known to play a role in rare genetic diseases such as progeria syndrome. Hutchinson-Gilford Progeria Syndrome (HGPS) is a pediatric premature aging disease caused by a spontaneous mutation in the lamin A/C (LMNA) gene due to a single point mutation in the lamin A gene effecting 1 in 4 million people. To identify both specific splicing modulators of the lamin A gene as well as general splicing modulators, a cell-based HTS assay was developed using a minigene reporter system (AIDs, 1459 & 1487). […] This AID summarizes the characterization of lead compounds in Clk2. NIH Molecular Libraries Probe Production Centers Network [MLPCN] NIH Chemical Genomics Center [NCGC] MLPCN Grant: MH084827 Assay Submitter (PI): Tom Misteli
Compound IC50s were determined at Reaction Biology (http://www.reactionbiology.com) with ten concentration points starting at 10 uM in the assay using a 3-fold dilution series. The control compound staurosporine was also tested in the 10-dose IC50 mode with the same 3-fold serial dilution, again starting at 10 uM. All kinase reactions were performed using 10 uM ATP in the assay. 100% activity was taken from kinase reactions with DMSO alone (the vehicle used for compound stock solutions).

SMILES	activity change, negative = inhibition [%]	Potency
Clc1ccc(CNc2ccnc(-c3ccc4c(c3)OCO4)n2)cc1Cl	-27.8	
Clc1ccc(CNc2nccc(-c3ccc4cn[nH]c4c3)n2)cc1Cl		429 nM (active)
FC(F)(F)c1cc(Br)cc(Nc2nccc(-c3ccc4c(c3)OCO4)n2)c1		344 nM (active)
c1cncc(CNc2ncncc2-c2ccc3c(c2)OCO3)c1	-42.4	
Cc1c(-c2ccnc(NCc3ccc(Cl)cc3)n2)sc(=O)n1C		700 nM (active)
Cc1nc(CNc2ncnc3ccc(-c4ccc5c(c4)OCO5)cc23)cs1		187 nM (active)
c1nc(NCC2CCCO2)c2cc(-c3ccc4c(c3)OCO4)ccc2n1 (stereo unspecified)		358 nM (active)
Cc1c(-c2ccnc(NCc3cccnc3)n2)sc(=O)n1C		576 nM (active)
Clc1ccc(Nc2nccc(-c3ccc4c(c3)OCO4)n2)cc1	-45	
Clc1ccc(CNc2nccc(-c3ccc4[nH]ncc4c3)n2)cc1Cl		190 nM (active)
Clc1ccc(CNc2ncncc2-c2ccc3c(c2)OCO3)cc1Cl		1560 nM (active)
Clc1ccc(CNc2nccc(-c3ccc4c(c3)OCO4)n2)cc1Cl		20.4 nM (active)
FC(F)(F)c1cccc(Nc2nccc(-c3ccc4c(c3)OCO4)n2)c1		52.1 nM (active)
COc1ccc(-c2ccnc(NCc3ccc(Cl)c(Cl)c3)n2)cc1		409 nM (active)
COc1ccc(-c2ccnc(NCc3ccc(Cl)c(Cl)c3)n2)cc1OC	-20.3	
c1cncc(CNc2ccnc(-c3ccc4cn[nH]c4c3)n2)c1		1900 nM (active)

SMILES	activity change, negative = inhibition [%]	Potency
Clc1ccc(CNc2nccc(-c3ccc4c(c3)OCCO4)n2)cc1Cl		39.1 nM (active)
COc1cccc(-c2ccnc(NCc3ccc(Cl)c(Cl)c3)n2)c1	-45.2	
Brc1ccc(CNc2nccc(-c3ccc4c(c3)OCO4)n2)cc1Br		29.6 nM (active)
Brc1cc(Br)cc(CNc2nccc(-c3ccc4c(c3)OCO4)n2)c1		41.4 nM (active)
COc1cccc(-c2ccnc(NCc3ccc(Cl)cc3)n2)c1	-39.2	
Clc1cc(Cl)cc(CNc2nccc(-c3ccc4c(c3)OCO4)n2)c1		23.4 nM (active)
Cc1nc(CN(C)c2ncnc3ccc(-c4ccc5[nH]ncc5c4)cc23)cs1		160 nM (active)
COc1ccc(-c2ccnc(NCc3ccc(Cl)cc3)n2)cc1		1090 nM (active)
c1cncc(CNc2nccc(-c3ccc4c(c3)OCO4)n2)c1		59.8 nM (active)
O=[N+]([O-])c1cc(Nc2nccc(-c3ccc4c(c3)OCO4)n2)cc(C(F)(F)F)c1		39.8 nM (active)
c1cncc(CNc2nccc(-c3ccc4[nH]ncc4c3)n2)c1		462 nM (active)
Clc1cc(Cl)cc(CNc2ncncc2-c2ccc3c(c2)OCO3)c1		231 nM (active)
c1cc(-c2ccc3c(c2)OCO3)nc(Nc2ccc3c(c2)OCO3)n1		259 nM (active)
c1cncc(CNc2ccnc(-c3ccc4[nH]ncc4c3)n2)c1		665 nM (active)
Cc1nc(CN(C)c2ncnc3ccc(-c4ccc5c(c4)OCO5)cc23)cs1		44.8 nM (active)
